Source: PubChem BioAssay (Tox21)
Results filed as inconclusive are left out. Calls of active or inactive are those of the source. Unless noted, calls come from the whole dose curve.

How the values were obtained:
[1] = molecular target: Thyrotropin receptor (Homo sapiens) (UniProt P16473); assay: qHTS assay to identify small molecule agonists of the thyroid stimulating hormone receptor (TSHR) signaling pathway (AID 1224843); note: nearly all actives have a fitted effect of over 45% in size
Summary of the method: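 HEK293 cells stably bearing the thyrotropin receptor were plated at 800 cells/well and challenged with compound (30 min, RT). Accumulated cAMP was quantified via cAMP-d2 competing for cryptate-tagged antibody.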

[2] = qHTS assay to identify small molecule agonists of the hypoxia (HIF-1) signaling pathway - cell viability counter screen (AID 1224844); note: nearly all actives have a fitted effect of over 50% in size
Summary of the method: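 HRE-bla ME-180 cells, 2,000/well in 0.5% dialyzed FBS medium, treated 17 h at 37C with compounds. Viability read in the same wells as the bla reporter, by CellTiter-Glo luminescence after 30 min at room temperature.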

[3] = qHTS assay to identify small molecule agonists of H2AX (AID 1224845; active = well fitted activation curve with a large enough effect in the signal ratio in the repeat runs, not every such curve was filed as active; the % refers to the signal ratio)
Summary of the method: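 Phospho-H2AX Ser139 measured by HTRF (ex 320 nm; em 665 and 620 nm) after 24 hr antibody incubation. Compounds, 15 concentrations, 0.76% DMSO, were applied to CHO-K1 cells for 3hr at 37C before lysis.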

[4] = qHTS assay to identify small molecule agonists of the hypoxia (HIF-1) signaling pathway (AID 1224846; active = well fitted activation curve with a large enough effect in the signal ratio in the repeat runs, not every such curve was filed as active; the % refers to the signal ratio)
Summary of the method: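 HRE-bla ME-180 beta-lactamase reporter cells in medium with 0.5% dialyzed FBS, pre-incubated 5 h then exposed to compounds 17 h at 37C, 5% CO2; reporter induction read with CCF4-AM FRET substrate.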

[5] = qHTS assay to identify small molecule agonists of H2AX - cell viability counter screen (AID 1224847); note: top concentration of the series differs between compounds; nearly all actives have a fitted effect of over 30% in size
Summary of the method: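 Cytotoxicity counter screen in wild-type CHO-K1 cells: a 3 hr compound treatment at 37C across 15 concentrations, followed by CellTiter-Glo luminescence to gauge viable cells.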

[6] = qHTS assay to identify small molecule agonists of the estrogen related receptor (ERR) signaling pathway from Tox21 library (AID 1224849); conditions: ERR reporter cell line, ONE-Glo luciferase, 18 h; at 92.4 µM (top of the series) unless noted; note: nearly all actives have a fitted effect of over 15% in size
Summary of the method: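 ERR reporter cells (NTP line) pre-incubated 6 hours at 37 C, then exposed to compounds for 18 hours at 37 C. ONE-Glo luciferase luminescence was read after 30 minutes at room temperature.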

[7] = qHTS RealTime-Glo MT Cell Viability Assay in HepG2 cells - 24 hour (AID 1224867; active = well fitted curve in the direction sought with a large enough effect in the repeat runs; an effect the other way counts as inactive or inconclusive; note: nearly all actives have a fitted effect of over 50% in size)
Summary of the method: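 HepG2 cells were seeded at 600 cells/well together with NanoLuc luciferase and a cell-permeant prosubstrate, preincubated 5 h at 37 C/5% CO2, then pin-dosed with compounds in DMSO. Nonlytic luminescence from viable cells was read at each time point.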

[8] = qHTS RealTime-Glo MT Cell Viability Assay in HEK293 cells - 32 hour (AID 1224868; active = well fitted curve in the direction sought with a large enough effect in the repeat runs; an effect the other way counts as inactive or inconclusive; note: top concentration of the series differs between compounds; nearly all actives have a fitted effect of over 50% in size)
Summary of the method: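 HEK293 cells were seeded at 600 cells/well together with NanoLuc luciferase and cell-permeant prosubstrate, preincubated 5 h at 37 C/5% CO2, then given compound in DMSO by pintool. Luminescence from viable-cell prosubstrate reduction was read repeatedly over 40 h.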

[9] = A CellTox Green Cytotoxicity Assay to monitor cytotoxicity in HEK293 cells - 0 hour (AID 1224869; active = well fitted curve in the direction sought with a large enough effect in the repeat runs; an effect the other way counts as inactive or inconclusive; note: nearly all actives have a fitted effect of over 50% in size)
Summary of the method: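 HEK293 cells, 600/well, were preincubated 5 hours and then exposed to compounds at 37 C for up to 40 hours. A cell-impermeant cyanine dye staining dead-cell DNA was read by fluorescence at 0, 8, 16, 24, 32 and 40 h time points.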

[10] = qHTS assay to identify small molecule antagonists of the estrogen related receptor (ERR) signaling pathway from Tox21 library (AID 1224848; active = well fitted curve in the direction sought with a large enough effect in the repeat runs; an effect the other way counts as inactive or inconclusive; note: nearly all actives have a fitted effect of over 50% in size)
Summary of the method: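 Reading was by luminescence 30 min after ONE-Glo addition. Before that, ERR cells at 2,000 per well had rested 6 h at 37 C/5% CO2 and then received pin-tooled compounds in DMSO for 18 h at 37 C.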
% is set by controls: 0 for no effect and ±100 for the full control effect.

Chain of Thyrotropin receptor (Homo sapiens) (P16473 whole entry, looked up): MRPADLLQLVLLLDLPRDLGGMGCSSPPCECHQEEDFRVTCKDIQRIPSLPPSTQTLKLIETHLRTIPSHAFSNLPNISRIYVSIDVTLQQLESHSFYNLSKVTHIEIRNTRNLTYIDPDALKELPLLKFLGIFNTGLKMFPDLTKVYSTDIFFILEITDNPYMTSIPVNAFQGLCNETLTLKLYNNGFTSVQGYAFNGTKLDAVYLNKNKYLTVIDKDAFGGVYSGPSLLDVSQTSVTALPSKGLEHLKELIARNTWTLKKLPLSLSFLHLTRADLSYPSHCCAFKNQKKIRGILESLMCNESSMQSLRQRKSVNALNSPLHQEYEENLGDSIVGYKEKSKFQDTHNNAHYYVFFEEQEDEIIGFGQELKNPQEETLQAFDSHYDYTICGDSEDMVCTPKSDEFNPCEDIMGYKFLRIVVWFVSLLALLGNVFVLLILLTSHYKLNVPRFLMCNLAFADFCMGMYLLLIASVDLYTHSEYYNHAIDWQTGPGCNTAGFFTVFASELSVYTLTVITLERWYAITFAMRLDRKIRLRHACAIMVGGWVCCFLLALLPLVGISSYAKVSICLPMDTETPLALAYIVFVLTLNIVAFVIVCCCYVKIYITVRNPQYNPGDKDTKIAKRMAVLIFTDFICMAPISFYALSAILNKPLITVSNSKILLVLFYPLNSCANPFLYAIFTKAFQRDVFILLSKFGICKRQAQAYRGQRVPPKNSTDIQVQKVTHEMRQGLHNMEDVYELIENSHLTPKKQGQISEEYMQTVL

CNc1ncnc2nc[nH]c12
inactive: outcome [1] | Potency [2] | outcome [3] | outcome [4] | Potency [5] | activity change, positive = activation [6] 1.91% | outcome [7] | Potency [8] | Potency [9]

CCC(C)(C)C1CCC(OC)CC1 (centres undefined)
inactive: outcome [1] | Potency [2] | outcome [3] | outcome [4] | Potency [5] | Potency [10] | activity change, positive = activation [6] -1.91% | outcome [7] | Potency [8] | Potency [9]

COC(=O)c1ccc(C(=O)OC)c(C(=O)OC)c1
inactive: outcome [1] | Potency [2] | outcome [3] | outcome [4] | Potency [5] | activity change, positive = activation [6] -1.41% | outcome [7] | Potency [8]

CC1(C)SC(C)(C)SC(C)(C)S1
inactive: outcome [1] | Potency [2] | outcome [3] | outcome [4] | Potency [5] | activity change, positive = activation [6] -8.06% | outcome [7] | Potency [9]

CCCCc1ccc2cccc(S(=O)(=O)O)c2c1
inactive: outcome [1] | Potency [2] | outcome [3] | outcome [4] | Potency [5] | Potency [10] | activity change, positive = activation [6] -0.296% | outcome [7] | Potency [8]

Cc1ncc(CSSCc2cnc(C)c(O)c2CO)c(CO)c1O
inactive: outcome [1] | Potency [2] | outcome [3] | outcome [4] | Potency [5] | Potency [10] | activity change, positive = activation [6] 0.477% [at 42.5 µM] | outcome [7] | Potency [8] | Potency [9]

Nc1ncnc2c1ncn2Cc1c(F)cccc1Cl
inactive: outcome [1] | Potency [2] | outcome [3] | outcome [4] | Potency [5] | activity change, positive = activation [6] 0.331% [at 42.5 µM] | outcome [7] | Potency [8]

CCCCCCCCCCCCCCC
inactive: outcome [1] | Potency [2] | outcome [3] | outcome [4] | Potency [5] | activity change, positive = activation [6] 4.59% | outcome [7] | Potency [8] | Potency [9]

CCC(=O)Nc1cccc(N)c1
inactive: outcome [1] | Potency [2] | outcome [3] | outcome [4] | Potency [5] | activity change, positive = activation [6] -10.7% | outcome [7] | Potency [8] | Potency [9]

Cc1onc(-c2ccccc2)c1-c1ccc(S(N)(=O)=O)cc1
inactive: outcome [1] | Potency [2] | outcome [3] | outcome [4] | Potency [5] | activity change, positive = activation [6] -32.6% [at 42.5 µM] | outcome [7] | Potency [9]

CC(=O)O[C@H](CC(=O)[O-])C[N+](C)(C)C
inactive: outcome [1] | Potency [2] | outcome [3] | outcome [4] | Potency [5] | activity change, positive = activation [6] -2.17% | outcome [7] | Potency [8]

C=C(C)C1CC=C(C)C(O)C1 (centres undefined)
inactive: outcome [1] | Potency [2] | outcome [3] | outcome [4] | Potency [5] | Potency [10] | activity change, positive = activation [6] 2.44% | outcome [7] | Potency [8] | Potency [9]

CO
inactive: outcome [1] | Potency [2] | outcome [3] | outcome [4] | Potency [5] | Potency [10] | activity change, positive = activation [6] -0.295% | outcome [7] | Potency [8]

CCCC=O
inactive: outcome [1] | Potency [2] | outcome [3] | outcome [4] | Potency [5] | Potency [10] | activity change, positive = activation [6] 0.262% | outcome [7] | Potency [8] | Potency [9]

CCCCCCCCC=O
inactive: outcome [1] | Potency [2] | outcome [3] | outcome [4] | Potency [5] | Potency [10] | activity change, positive = activation [6] -1.48% | outcome [7] | Potency [8]

CCCCc1ccc(N)cc1
inactive: outcome [1] | Potency [2] | outcome [3] | outcome [4] | Potency [5] | outcome [7]

CCC(=O)/C=C/c1ccc(OC)cc1
inactive: outcome [1] | Potency [2] | outcome [3] | outcome [4] | Potency [5] | Potency [10] | activity change, positive = activation [6] -2.91% | outcome [7] | Potency [8] | Potency [9]

COc1ccc2cc(C=O)ccc2c1
inactive: outcome [1] | Potency [2] | outcome [3] | outcome [4] | Potency [5] | activity change, positive = activation [6] 3.74% [at 42.5 µM] | outcome [7] | Potency [8] | Potency [9]

Cc1c(F)cc2c(=O)c(C(=O)O)cn3c2c1CCC3C (centres undefined)
inactive: outcome [1] | Potency [2] | outcome [3] | outcome [4] | Potency [5] | activity change, positive = activation [6] -37.3% [at 42.5 µM] | outcome [7] | Potency [8] | Potency [9]

OC[C@H]1O[C@@H]2O[C@H]3[C@H](O)[C@@H](O)[C@@H](O[C@H]4[C@H](O)[C@@H](O)[C@@H](O[C@H]5[C@H](O)[C@@H](O)[C@@H](O[C@H]6[C@H](O)[C@@H](O)[C@@H](O[C@H]7[C@H](O)[C@@H](O)[C@@H](O[C@H]8[C@H](O)[C@@H](O)[C@@H](O[C@H]9[C@H](O)[C@@H](O)[C@@H](O[C@H]1[C@H](O)[C@H]2O)O[C@@H]9CO)O[C@@H]8CO)O[C@@H]7CO)O[C@@H]6CO)O[C@@H]5CO)O[C@@H]4CO)O[C@@H]3CO
inactive: outcome [1] | Potency [2] | outcome [3] | outcome [4] | Potency [5] | Potency [10] | activity change, positive = activation [6] 0.681% [at 42.5 µM] | outcome [7] | Potency [8] | Potency [9]

CCn1cc(C(=O)O)c(=O)c2cc(F)c(N3CCN(C)CC3)cc21
inactive: activation [1] -0.535% [at 19 µM] | activity change, negative = cytotoxicity [2] -1.72% [at 15.8 µM] | activation (H2AX phosphorylation) [3] -0.959% [at 31.6 µM] | activation [4] -0.496% [at 15.8 µM] | activity change, negative = cytotoxicity [5] -2.01% [at 31.6 µM] | activity change, negative = cytotoxicity [7] 0.0471% [at 15.8 µM] | activity change, negative = cytotoxic [8] 4.88% [at 15.8 µM]

CCO[Si](CCCN=C=O)(OCC)OCC
inactive: outcome [1] | Potency [2] | outcome [3] | outcome [4] | Potency [5] | Potency [10] | activity change, positive = activation [6] -6.45% | outcome [7] | Potency [8] | Potency [9]

COc1cc(CCC(C)=O)ccc1O
inactive: outcome [1] | Potency [2] | outcome [3] | outcome [4] | Potency [5] | Potency [10] | activity change, positive = activation [6] 3.47% | outcome [7] | Potency [8]
